Among the test systems are NCI-H23 lung; NCI-H226 lung; NCI-H322M lung; HOP-62 NSCLC; NCI-H460 lung; HOP-92 NSCLC; NCI-H522 lung; 786-0 renal; COLO 205 colon; A549/ATCC NSCLC.
Test in all cases: NCI-60 one-dose screen, 48 h (100 = growth as untreated, 0 = no growth, -100 = all killed)
What all share (conditions): 10 µM unless noted

Data on 14 molecules can be found in PubChem BioAssay (NCI).

About 83,000 compounds went through this panel and 20% of them were active in at least one assay; those are over-represented in the sample as a whole.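 The endpoint reported here, percent growth, reads 100 for growth as untreated, 0 for no net growth and -100 for all cells dead.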 Values without a mark were called inactive. Calls of active or inactive are those of the source. Rule for the calls: active = growth percent below 10; inactive = the rest.

As for `CC(=O)N1N=C(c2cc3ccccc3oc2=O)CC1c1cn(-c2ccccc2)nc1-c1ccc(C)cc1` (stereo unspecified), the growth is 100% with NCI-H23 lung; 94.8% with NCI-H226 lung; 101% in the experiment with NCI-H322M lung; 93% in the experiment on HOP-62 NSCLC; 104% with NCI-H460 lung; 105% in the experiment with HOP-92 NSCLC. Besides, the figures for the growth in the experiment on NCI-H522 lung, with 786-0 renal and in the experiment with COLO 205 colon were 97.4%, 103% and 103%, respectively.

For the molecule `COc1ccc(C2CC(c3cccc(OCCCCOc4cccc(C5=NN(C(C)=O)C(c6ccc(OC)cc6)C5)c4)c3)=NN2C(C)=O)cc1` (stereo unspecified), the growth was 57% with NCI-H23 lung; 62.3% with NCI-H226 lung; 91% in the experiment on NCI-H322M lung; 71.3% with HOP-62 NSCLC; 66.6% in the experiment with NCI-H460 lung; 68.7% in the experiment with HOP-92 NSCLC. The growth was 53.2% in the experiment on NCI-H522 lung, 86.3% with 786-0 renal and 82.8% in the experiment with COLO 205 colon.

Turning to `C#CCN(C)CCCOc1ccc(NCc2ccc(C(=O)NO)cc2)cc1Cl`, the growth is 21.3% in the experiment with NCI-H23 lung; 46.6% in the experiment on NCI-H226 lung; 31.8% with NCI-H322M lung; 24.8% in the experiment with HOP-62 NSCLC; 24.8% in the experiment with NCI-H460 lung; -5.78% (active) with HOP-92 NSCLC. Moreover, the growth with NCI-H522 lung was 13.7%; in the experiment with 786-0 renal it was 38.9%.

In the case of `CCCCc1nc2c(N)nc3ccccc3c2n1Cc1ccc(OC)cc1`, the growth with NCI-H23 lung was 60.5%; with NCI-H226 lung, 73.3%; in the experiment on NCI-H322M lung it was 92.1%; in the experiment with HOP-62 NSCLC it was 77.4%; with NCI-H460 lung it was 63.3%; with HOP-92 NSCLC, -3.74% (active). The growth was 68.5% in the experiment on NCI-H522 lung, 65.8% in the experiment with A549/ATCC NSCLC, 65.4% with 786-0 renal and 48.4% with COLO 205 colon.

For the molecule `Cc1ccc(NC2=C(Cl)C(=O)c3nc(C)ccc3C2=O)c(C)c1`, the growth is -49.9% (active) with NCI-H23 lung; 23.2% with NCI-H226 lung; 36.7% in the experiment with NCI-H322M lung; 47.2% with HOP-62 NSCLC; 46.2% with NCI-H460 lung; 84.7% in the experiment on HOP-92 NSCLC. The growth with NCI-H522 lung was -38.3% (active); in the experiment with 786-0 renal, 23.7%; in the experiment on COLO 205 colon it was 98%.

In the case of `C#Cc1nc(/C=C\CCCCCCC(=O)NO)cs1`, the growth was -63.5% (active) in the experiment with NCI-H23 lung; 74.2% in the experiment with NCI-H226 lung; 78.4% in the experiment on NCI-H322M lung; 79.7% in the experiment with HOP-62 NSCLC; 55.4% in the experiment with NCI-H460 lung; -75.3% (active) in the experiment on HOP-92 NSCLC. Moreover, the growth is -59.8% (active) in the experiment on NCI-H522 lung, -78.5% (active) in the experiment on 786-0 renal and 84.7% in the experiment on COLO 205 colon.

On to `Cc1[nH]c(C(=O)Nc2ccc(S(=O)(=O)N3CCCCC3)cc2OCCOCCOCCOCCOCCOCCOCCOCCOCCOc2cc(S(=O)(=O)N3CCCCC3)ccc2NC(=O)c2[nH]c(C)c3c2CCCCC3=O)c2c1C(=O)CCCC2`, for which the growth with NCI-H23 lung was 20.8%; in the experiment with NCI-H226 lung it was -2.37% (active); with NCI-H322M lung it was 34.1%; in the experiment with HOP-62 NSCLC, 12.5%; in the experiment on NCI-H460 lung, 35.6%; in the experiment with HOP-92 NSCLC it was 16.9%. Further, the growth was 0.322% (active) with NCI-H522 lung, 40.2% in the experiment on 786-0 renal and -30.3% (active) in the experiment on COLO 205 colon.

In the case of `O=[N+]([O-])c1ccc(NC(=S)NNC(=S)Nc2ccc(F)cc2)cc1`, the growth in the experiment on NCI-H23 lung was 89.6%; in the experiment on NCI-H226 lung it was 94.2%; with NCI-H322M lung, 76.9%; in the experiment on HOP-62 NSCLC, 97%; in the experiment with NCI-H460 lung it was 90.9%; in the experiment with HOP-92 NSCLC it was 72.9%. Also, the growth was 70.1% in the experiment with NCI-H522 lung, 97.3% in the experiment with 786-0 renal and 115% in the experiment on COLO 205 colon.

`Cc1nc(/N=C(N)/N=C(\N)c2cccc(Br)c2)sc1C`: the growth with NCI-H23 lung was 59.7%; in the experiment on NCI-H226 lung it was 73.1%; in the experiment with NCI-H322M lung, 86.2%; in the experiment on HOP-62 NSCLC, 50%; in the experiment with NCI-H460 lung, 30.1%; in the experiment with HOP-92 NSCLC, 88%. Moreover, the growth was 45.7% in the experiment with NCI-H522 lung, 75.2% in the experiment on 786-0 renal and 55.6% in the experiment with COLO 205 colon.

Take `O=C1c2ccccc2C23C(=C(c4cncnc4)c4ccccc42)CCCN13` (stereo unspecified): the growth with NCI-H23 lung is 102%; in the experiment on NCI-H226 lung, 97.4%; with NCI-H322M lung it was 107%; in the experiment on HOP-62 NSCLC, 108%; in the experiment on NCI-H460 lung it was 104%; in the experiment with HOP-92 NSCLC, 90.9%. Further, the figures for the growth in the experiment with NCI-H522 lung, in the experiment with 786-0 renal and in the experiment on COLO 205 colon were 92.6%, 96.8% and 121%, respectively.

As to `COc1cc2oc(-c3cccc(NC(=O)[C@@H](N)C(C)C)c3)cc(=O)c2c(OC)c1OC`, the growth in the experiment with NCI-H23 lung is 103%; with NCI-H226 lung, 107%; with NCI-H322M lung, 102%; with HOP-62 NSCLC, 103%; with NCI-H460 lung it was 103%; in the experiment with HOP-92 NSCLC, 91.9%. The growth was 92.7% with NCI-H522 lung, 87.1% in the experiment on 786-0 renal and 111% with COLO 205 colon.

As to `CCCNNC(=O)c1ccc(-c2ccc(NC(=O)CCCCCCC(=O)N[C@H](C(=O)N3C[C@H](O)C[C@H]3C(=O)N[C@@H](C)c3ccc(-c4scnc4C)cc3)C(C)(C)C)cc2)cc1`, the growth in the experiment with NCI-H23 lung was 37.3%; with NCI-H226 lung, 46.5%; in the experiment on NCI-H322M lung, 34.7%; in the experiment with HOP-62 NSCLC it was 27.8%; in the experiment on NCI-H460 lung it was 31.8%; in the experiment on HOP-92 NSCLC, -26.7% (active). Also, the growth with NCI-H522 lung was 10%; in the experiment with 786-0 renal it was 36.9%; with COLO 205 colon it was -31.1% (active).

On to `CC(C)(C)OC(=O)NCc1ccc(CNc2c([N+](=O)[O-])cnc3ccccc23)cc1`, for which the growth is 46.2% in the experiment with NCI-H23 lung; 55.2% in the experiment with NCI-H226 lung; 91.6% in the experiment with NCI-H322M lung; 58.5% with HOP-62 NSCLC; 70.1% with NCI-H460 lung; 32.1% in the experiment with HOP-92 NSCLC. Further, the growth in the experiment on NCI-H522 lung is 62.4%; in the experiment on 786-0 renal it was 73.8%; with COLO 205 colon, 80.1%.

With `Cc1ccc2c(n1)C(=O)C(Cl)=C(Nc1ccc(C(=O)OC(C)(C)C)cc1)C2=O`, the growth in the experiment on NCI-H23 lung is 75.2% [9.25 µM]; in the experiment with NCI-H226 lung, 85.8% [9.25 µM]; in the experiment with NCI-H322M lung, 101% [9.25 µM]; in the experiment with HOP-62 NSCLC, 106% [9.25 µM]; with NCI-H460 lung it was 102% [9.25 µM]; in the experiment on HOP-92 NSCLC, -54.9% [9.25 µM] (active). For the same molecule, the growth with NCI-H522 lung is -14.1% [9.25 µM] (active); in the experiment with 786-0 renal, -56.4% [9.25 µM] (active); in the experiment on COLO 205 colon, -46.1% [9.25 µM] (active).
